Measurements: the supplement of paper PMC10338343
± gives the standard deviation.

What follows are sequences tested on MILI (PIWIL2) piRISC loaded with L1MC piRNA (26 nt) (assay: pre-steady-state target cleavage rate (min^-1); guide: L1MC piRNA 5'p-UAACUAAAUACUAUGCAAGCUGUAGG; MIWI and MILI are mouse PIWI proteins and EfPiwi is from a freshwater sponge; tags in brackets are library labels; higher = faster piRNA-guided slicing of the target). Conditions: auxiliary factor: 500 nM mouse GTSF1.
In short: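 A transcribed, DNA-blocked target RNA library (0.1 nM) and 1 nM active affinity-purified piRISC bearing one synthetic guide were incubated in HEPES–potassium acetate buffer at 33 °C for 0–8 or 0–960 min, either with or without 500 nM GTSF1 partner protein. Uncleaved targets were sequenced, normalised to depth and to weakly complementary targets, and pooled over three trials, with k3 capped at 0.0001 min^-1. The pre-steady-state cleavage rate was derived with a burst-and-steady-state fit.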
For UCCUGGAUCAGCUUGCAUAGUAAAAACAAA, the “pre-steady-state target cleavage rate” value was 0.027 ± 0.0099. For UCCUGGAUGAGCAAGCAUAGUAUUUAGAAA, the “pre-steady-state target cleavage rate” value was 0.0674 ± 0.015. With UCCUGGAUGUCGAACGUAUGUAUUUAGUAUA the “pre-steady-state target cleavage rate” value was less than 0.0001. In the case of UCCUGGAUGUCCUUGCAAUCUAUUUAGUUA, the “pre-steady-state target cleavage rate” value is reported as 0.00463 ± 0.0037. For UCCUGGUACACCUUGCAUAGUAUUUACAAA, the “pre-steady-state target cleavage rate” value was 0.046 ± 0.018. For UCCUGGUACAGCUUGCAUUGUAUUUAGUAA, the “pre-steady-state target cleavage rate” value was 0.112 ± 0.024. UCCUGGAACAGCUUGCAUAGUAAUAAGUUA was tested, and the “pre-steady-state target cleavage rate” value was 0.103 ± 0.018. With UCCUGCUACAGCUUGGUAAGUAUUUAGUAA the “pre-steady-state target cleavage rate” value was 0.207 ± 0.039. For UCCUGGAUGUCGAAGUCAUAGUAUUUAGUUA, the “pre-steady-state target cleavage rate” value was 0.00447 ± 0.003. In the case of UCCUCCUACAGCUUCGAUAGUAUUUACAAA, the “pre-steady-state target cleavage rate” value is reported as 0.0556 ± 0.016. With UCCUGGUAGAGCUUGCAUAGUAUUUACAAA the “pre-steady-state target cleavage rate” value was 0.015 ± 0.0066. UCCUGGAUGUGCUUGCAUUGUAUUUAGUAA was tested, and the “pre-steady-state target cleavage rate” value was 0.0856 ± 0.015. UCCUCCUACUCCUUGCAUAGUAUUUACAAA was tested, and the “pre-steady-state target cleavage rate” value was 0.0842 ± 0.022. For UCCUGGUACAGCUUGCAUAGUAAUUUGUUA, the “pre-steady-state target cleavage rate” value was 0.18 ± 0.05. UCCUGGAUGUCCUUGCAUAGUUAAUAGUUA was tested, and the “pre-steady-state target cleavage rate” value was 0.00959 ± 0.0043. UCCUGGAUCAGCUUGCAUAGUAUAAAGAAA was tested, and the “pre-steady-state target cleavage rate” value was 0.0366 ± 0.01. UCCUGGAUGAGCUUGGAUAGUAUUUAGAUA was tested, and the “pre-steady-state target cleavage rate” value was 0.0187 ± 0.0061. With UCCUGGAACAGCUUGCAUACUAUUUACAAA the “pre-steady-state target cleavage rate” value was 0.0166 ± 0.0064. With UCCUCCUACAGCUUGCAUAGUUAUUACAAA the “pre-steady-state target cleavage rate” value was 0.0124 ± 0.0054. For UCCUGGAUGUCCUUGCAUAGUAUAUACUUA, the “pre-steady-state target cleavage rate” value was 0.00862 ± 0.0049. UCCUGGAUGUCCUUGCAUAGUAUUUAGUGUA was tested, and the “pre-steady-state target cleavage rate” value was 0.0384 ± 0.012. With UCCUGGAUGUCGUUGCAUAGUAUUUAUUUA the “pre-steady-state target cleavage rate” value was 0.0344 ± 0.011. In the case of UCCUGGAACACCUUGCAUAGUAUUUAGUAA, the “pre-steady-state target cleavage rate” value is reported as 0.17 ± 0.022. With UCCUGGAUGUCCUUGCAUAGUAUAUAGUAA the “pre-steady-state target cleavage rate” value was 0.0276 ± 0.01. For UCCUGGUACAGCUAGCAUAGUAUUUUCAAA, the “pre-steady-state target cleavage rate” value was 0.0662 ± 0.02. For UCCUGGAUGUCCUAGCAUAGAAUUUAGUUA, the “pre-steady-state target cleavage rate” value was 0.00538 ± 0.004. In the case of UCCUGGUACAGCUUGCAUAGUUUAUAGUUA, the “pre-steady-state target cleavage rate” value is reported as 0.0525 ± 0.018. UCCUGGAUCAGCUUGCAUAGCUAUUUAGUUA was tested, and the “pre-steady-state target cleavage rate” value was 0.00402 ± 0.004. For UCCUGGAUCAGCUUGCAUAGUAUAAACAAA, the “pre-steady-state target cleavage rate” value was 0.0772 ± 0.019. For UCCUGGAUGUCGAUGCCAUAGUAUUUAGUUA, the “pre-steady-state target cleavage rate” value was 0.00491 ± 0.0034. UCCUGGAUGAGCUUGGUAAGUAUUUAGUAA was tested, and the “pre-steady-state target cleavage rate” value was 0.00762 ± 0.0042. With UCCUGGAUGUGCUUGCAUAGUAAAUAGUUA the “pre-steady-state target cleavage rate” value was 0.0601 ± 0.012. In the case of UCCUGGAUGUCGUUGCAUAGUAUUUUCUUA, the “pre-steady-state target cleavage rate” value is reported as 0.00558 ± 0.0035.
